Results published in PubChem BioAssay AID1159580 (chemical genetic matrix, 2015).
Screen size: about 5,500 compounds; about 2,000 (36%) were called active. Roughly 18% stayed inconclusive and do not appear here. Rule as the data show it: active = normalized growth mostly below about 0.91 (no sharp cut-off); inconclusive = no clear call, values can overlap the other calls; inactive = mostly above about 0.92. The list shows a part of the results.

Assay: chemical genetic growth profiling, strain panel (AID 1159580);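 also: tested at 20 µM; growth read once vehicle control cultures reached saturation at 30 °C; 1 = growth at the plate median or of vehicle wells; lower values mean less growth of the strain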
Settings: S. cerevisiae deletion strains, growth OD
[1] = locus YAL040C, strain CLN3, stronger effect = lower value
[2] = locus YCL061C, strain MRC1 (second series), stronger effect = lower value
[3] = locus YDR363W, strain ESC2, stronger effect = lower value
[4] = locus YER002W, strain NOP16, stronger effect = lower value
[5] = locus YJR075W, strain HOC1, stronger effect = lower value
[6] = locus YNL128W, strain TEP1, stronger effect = lower value
[7] = locus YNL175C, strain NOP13, stronger effect = lower value
[8] = locus YNL197C, strain WHI3, stronger effect = lower value
[9] = locus YNL224C, strain SQS1, stronger effect = lower value
[10] = locus YNL322C, strain KRE1, stronger effect = lower value
[11] = locus YOR083W, strain WHI5 (second series), stronger effect = lower value
[12] = locus YPL055C, strain LGE1, stronger effect = lower value

SMILES	normalized growth [1]	normalized growth [2]	normalized growth [3]	normalized growth [4]	normalized growth (locus YGR078C, strain PAC10, stronger effect = lower value)	normalized growth [5]	normalized growth [6]	normalized growth [7]	normalized growth [8]	normalized growth [9]	normalized growth [10]	normalized growth [11]	normalized growth [12]	normalized growth (locus YGR229C, strain SMI1, stronger effect = lower value)	normalized growth (locus YMR307W, strain GAS1, stronger effect = lower value)	normalized growth (locus YNL153C, strain GIM3, stronger effect = lower value)
OCCN1CCN(CC/C=C2/c3ccccc3Sc3ccc(C(F)(F)F)cc32)CC1	1.04 (inactive)	0.973 (inactive)	0.923 (inactive)	1.01 (inactive)	0.975 (inactive)	0.942 (inactive)	1.02 (inactive)	1.07 (inactive)	1.02 (inactive)	1.05 (inactive)	0.974 (inactive)	0.887 (inactive)	0.87 (active)			
CN(C)S(=O)(=O)c1ccc2c(c1)/C(=C/c1cc3c([nH]1)CCCC3)C(=O)N2	1.07 (inactive)	0.995 (inactive)	0.983 (inactive)	0.983 (inactive)		1.01 (inactive)	0.982 (inactive)	0.976 (inactive)	0.995 (inactive)	0.983 (inactive)	0.983 (inactive)	1 (inactive)	0.985 (inactive)	0.972 (inactive)	0.996 (inactive)	0.977 (inactive)
